GPT2 inhibitor = inhibitors of human GPT2 alanine aminotransferase | Q8TD30 | Recombinant GPT2, coupled pyruvate oxidase/HRP Amplex Red fluorescence | Potency, µM (series often up to 57.7 µM), for inactives: at the highest dose activity change, negative = inhibition, hits mostly inhibitors | hit rate 0.25% among 100,000 | AID 1671188; note: % is set by controls: 0 for no effect and ±100 for the full control effect; nearly all actives have a fitted effect of over 60% in size
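Fluorescence read-out: pyruvate from GPT2 turnover coupled to pyruvate oxidase, HRP and Amplex Red (0.2mM ThPP, 0.2U/mL PO and HRP, 50uM Amplex final). Substrates 250uM a-KG, 2mM L-alanine; enzyme 10ng/uL; 30 min RT.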
HEK cytotox = cytotoxic compounds in HEK 293 cells. HEK 293 viability, ATP luminescence (CellTiter-Glo), 48-72 h. Potency, µM (doses to about 115 µM), inactives show top-dose activity change, negative = cytotoxicity, actives largely listed as inhibitors. hit rate 6.6% among 94,000. AID 1345083; note: % is set by controls: 0 for no effect and ±100 for the full control effect; nearly all actives have a fitted effect of over 60% in size
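qHTS cytotoxicity; HEK 293, 250 cells/well; compound pinned; 48 or 72 hr, 37 degree Celsius, 5% CO2, 95% humidity; CellTiter-Glo, 10 min RT; luminescence (ATP).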
hNpr1 antagonist = antagonists of human natriuretic peptide receptor Npr1; P16066; HEK293 hNpr1 GloSensor cGMP, ANP-stimulated luminescence; Potency, µM (highest dose often 46.3 µM), for inactives: at the highest dose activity change, negative = inhibition, actives largely listed as inhibitors; hit rate 1.6% among 76,000; AID 1347048; calls by dose curve; note: % is set by controls: 0 for no effect and ±100 for the full control effect; nearly all actives have a fitted effect of over 60% in size
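HEK293 cells stably expressing human Npr1 and cGMP GloSensor pGS-40F, loaded 2 h with 2% GloSensor reagent, given compound 30 min at room temperature. Luminescence read before and 20 min after 0.1 nM hNppA.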
NIH3T3 tox = kills NIH 3T3 cells; hit rate 4.3% among 94,000; NIH 3T3 viability, CellTiter-Glo ATP luminescence, 48-72 h; AID 1345082; Potency, µM (doses to about 96.7 µM), without a hit: top-dose activity change, negative = cytotoxicity, usual class: inhibitors; note: % is set by controls: 0 for no effect and ±100 for the full control effect; nearly all actives have a fitted effect of over 55% in size
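Cytotoxicity was measured by CellTiter-Glo ATP luminescence after 48 or 72 h compound exposure at 37 °C. Mouse NIH 3T3 fibroblasts were seeded at 400 cells/well and dosed by 23 nL pin transfer.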
FLuc inh = inhibitors of firefly (Photinus pyralis) luciferase. P08659. Potency, µM (highest dose often 115 µM), usual class: inhibitors. AID 1347043. purified P. pyralis luciferase, luminescence, biochemical. hit rate 2.5% among 76,000; note: % is set by controls: 0 for no effect and ±100 for the full control effect; nearly all actives have a fitted effect of over 65% in size
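Inhibitors were tested against purified firefly luciferase in a biochemical, low-substrate format (both substrates at 10uM) and luminescence measured with a CCD imager.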
NPR1 antag cnf = confirmation of human Npr1 natriuretic peptide receptor antagonists. shares compounds with hNpr1 antagonist. HEK293 hNpr1 cGMP GloSensor luminescence, ANP-stimulated. AID 1347044. Potency, µM (doses to about 57.6 µM), for inactives: top-dose activity change, negative = inhibition, most hits filed as inhibitors. hit rate 76% among 1,400; calls by dose curve; note: nearly all actives have a fitted effect of over 70% in size
Npr2 selectivity = antagonizes human Npr2, subtype selectivity check. shares compounds with hNpr1 antagonist. HEK293 hNpr2 GloSensor cGMP luminescence, CNP-stimulated. Potency, µM (top dose mostly 57.6 µM), without a hit: at the top dose activity change, negative = inhibition, most hits filed as inhibitors. hit rate 67% among 1,400. AID 1347046; calls by dose curve; note: nearly all actives have a fitted effect of over 70% in size
Target sequence (P20594 whole entry, looked up): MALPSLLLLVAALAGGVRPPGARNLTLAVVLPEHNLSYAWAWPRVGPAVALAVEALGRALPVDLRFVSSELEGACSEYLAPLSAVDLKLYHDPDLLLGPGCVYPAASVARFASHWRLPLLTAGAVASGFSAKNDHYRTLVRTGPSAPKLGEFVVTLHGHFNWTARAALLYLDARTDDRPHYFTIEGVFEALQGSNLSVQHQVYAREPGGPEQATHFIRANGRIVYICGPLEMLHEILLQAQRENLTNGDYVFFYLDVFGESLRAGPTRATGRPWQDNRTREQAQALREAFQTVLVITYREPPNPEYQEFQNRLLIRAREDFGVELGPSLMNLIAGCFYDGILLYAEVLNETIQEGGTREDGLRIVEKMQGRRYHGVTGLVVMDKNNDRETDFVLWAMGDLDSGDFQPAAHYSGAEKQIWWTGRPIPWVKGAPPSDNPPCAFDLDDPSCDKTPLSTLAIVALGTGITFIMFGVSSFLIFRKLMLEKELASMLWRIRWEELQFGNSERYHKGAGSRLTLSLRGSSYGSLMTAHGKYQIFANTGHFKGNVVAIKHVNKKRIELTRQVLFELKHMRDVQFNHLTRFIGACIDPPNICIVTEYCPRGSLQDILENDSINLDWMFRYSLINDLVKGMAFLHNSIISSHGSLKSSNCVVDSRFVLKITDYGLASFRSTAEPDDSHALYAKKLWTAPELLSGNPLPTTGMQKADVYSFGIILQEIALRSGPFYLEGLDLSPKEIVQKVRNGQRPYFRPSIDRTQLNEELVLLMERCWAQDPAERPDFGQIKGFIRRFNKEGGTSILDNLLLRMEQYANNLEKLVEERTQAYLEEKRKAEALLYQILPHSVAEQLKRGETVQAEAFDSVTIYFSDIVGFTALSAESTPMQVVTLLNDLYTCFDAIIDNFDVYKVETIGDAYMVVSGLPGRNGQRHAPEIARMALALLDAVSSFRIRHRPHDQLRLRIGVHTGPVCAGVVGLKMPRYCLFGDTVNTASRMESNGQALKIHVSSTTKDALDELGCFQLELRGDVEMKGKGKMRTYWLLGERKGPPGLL
FLuc counter = inhibits firefly luciferase, false Npr1 antagonist flag | shares compounds with hNpr1 antagonist | purified FLuc enzyme, luminescence, Km substrate | Potency, µM (highest dose often 57.6 µM), for the others: at the highest dose activity change, negative = inhibition, usual class: inhibitors | hit rate 0.7% among 1,400 | AID 1347047; note: 0% is about no effect
GloSensor cGMP = counter-screen for Npr1 antagonists: GloSensor control cell line; shares compounds with hNpr1 antagonist; HEK293 GloSensor cGMP, SNP-stimulated, luminescence; Potency, µM (top dose mostly 57.6 µM), for the others: top-dose activity change, negative = inhibition, actives largely listed as inhibitors; hit rate 69% among 1,400; calls by dose curve; note: % is set by controls: 0 for no effect and ±100 for the full control effect; nearly all actives have a fitted effect of over 70% in size
Numbers without * were called inactive; [ ] = remark or other dose. The list is not random: actives were taken first. Their share in the collection is about 10%. Unless noted, calls come from the whole dose curve; as a rule, active = well fitted curve in the direction sought with a large enough effect; inconclusive = small, poorly fitted or top-dose-only effect, or another doubt; inactive = no such curve, though single readings can be large; an effect the other way counts as inactive or inconclusive. Potency is the fitted concentration of half-maximal effect.

Screening N#Cc1ccc(CN2CCC3(CC2)CC(c2cccc(C(F)(F)F)c2)=NO3)cc1 returned GPT2 inhibitor 2%, HEK cytotox 32µM*, hNpr1 antagonist 8.9µM*, NIH3T3 tox 28µM*, FLuc inh inactive, NPR1 antag cnf inconclusive, Npr2 selectivity inconclusive, FLuc counter 2%[86.2 µM] and GloSensor cGMP inconclusive.
For COC1CCN(c2cc(-c3cccnc3)nc3c(C)noc23)CC1 the results were GPT2 inhibitor -14%[88.5 µM], HEK cytotox -14%[172 µM], hNpr1 antagonist 2%[70.6 µM], NIH3T3 tox inconclusive and FLuc inh inactive.
Screening COc1ccc2nc(C[C@@H]3C[C@@H](C(C)C)[C@H](CNCc4ccccc4OC)C=C3C)[nH]c2c1 returned GPT2 inhibitor 0%, HEK cytotox 20µM*, hNpr1 antagonist -26%, NIH3T3 tox 28µM*, FLuc inh inactive, NPR1 antag cnf inconclusive, Npr2 selectivity inconclusive, FLuc counter -2% and GloSensor cGMP -26%.
Screening COc1ccc(-c2nnc(C[C@@H]3C[C@@H](C(C)C)[C@H](CNc4ccccn4)C=C3C)o2)cc1 returned GPT2 inhibitor -14%[88.5 µM], HEK cytotox 25µM*, hNpr1 antagonist 16µM*, NIH3T3 tox 35µM*, FLuc inh inactive, NPR1 antag cnf 22µM*, Npr2 selectivity 28µM*, FLuc counter -1%[86.2 µM] and GloSensor cGMP 22µM*.
Cc1nn2c(c1-c1ccccc1-c1ccccc1)N(C(=O)c1cccnc1)CCC2 was read as GPT2 inhibitor -16%[88.5 µM], HEK cytotox -28%[172 µM], hNpr1 antagonist -9%[70.6 µM], NIH3T3 tox inconclusive and FLuc inh inactive.
For Cn1cc(-c2cnc3[nH]cc(CC(=O)Nc4ccc(N5CCOCC5)cc4)c3c2)cn1 the results were GPT2 inhibitor 2%[88.5 µM], HEK cytotox inconclusive, hNpr1 antagonist 5%[70.6 µM], NIH3T3 tox -1%[138 µM] and FLuc inh inactive.
COc1cccc(CC(=O)N2CC(Oc3ccc(-c4noc(-c5ccncc5)n4)cc3)C2)c1 was read as GPT2 inhibitor inactive, HEK cytotox 13µM*, hNpr1 antagonist 7.9µM*, NIH3T3 tox inconclusive, FLuc inh inactive, NPR1 antag cnf 3.1µM*, Npr2 selectivity 4.3µM*, FLuc counter -21% and GloSensor cGMP 3.4µM*.
For CCOc1ccc(C(=O)N2CCCN(c3cc(-c4ccc(F)cc4)[nH]n3)CC2)cc1 the results were GPT2 inhibitor inconclusive, HEK cytotox 32µM*, hNpr1 antagonist 22µM*, NIH3T3 tox inconclusive, FLuc inh inactive, NPR1 antag cnf 27µM*, Npr2 selectivity inconclusive, FLuc counter 0% and GloSensor cGMP 22µM*.
`O=C(c1ccc(C(F)(F)F)cc1)N1CCn2c(nn(-c3ccncc3)c2=O)C1` gave GPT2 inhibitor inactive, HEK cytotox inconclusive, hNpr1 antagonist inconclusive, NIH3T3 tox inconclusive, FLuc inh inactive, NPR1 antag cnf 24µM*, Npr2 selectivity inconclusive, FLuc counter 4%[86.2 µM] and GloSensor cGMP 22µM*.
Screening O=C(Nc1cccc(Cl)c1)C1CCN(c2cc(C(F)(F)F)ncn2)CC1 returned GPT2 inhibitor inactive, HEK cytotox inconclusive, hNpr1 antagonist inconclusive, NIH3T3 tox inconclusive, FLuc inh inactive, NPR1 antag cnf 24µM*, Npr2 selectivity inconclusive, FLuc counter 5% and GloSensor cGMP inconclusive.
COc1ccccc1CN1CCC2(Cc3ccccc3CNC2=O)C1 (centres undefined) was read as GPT2 inhibitor inactive, HEK cytotox inconclusive and NIH3T3 tox -24%.
Screening CN(CC1CCOCC1)C(=O)Nc1cccc(Br)c1 returned GPT2 inhibitor inactive, HEK cytotox -1%, hNpr1 antagonist 1%, NIH3T3 tox 2% and FLuc inh inactive.
`Clc1ccc2nc(N3CCC(NCCc4cccnc4)CC3)sc2c1` gave GPT2 inhibitor -3%, HEK cytotox 14µM*, hNpr1 antagonist 13µM*, NIH3T3 tox 18µM*, FLuc inh inactive, NPR1 antag cnf 24µM*, Npr2 selectivity 24µM*, FLuc counter -28% and GloSensor cGMP 22µM*.
`COc1ccc(CCC(=O)N2CCC3(CC2)CC(OC)CCO3)cc1` (centres undefined) gave GPT2 inhibitor -28%, HEK cytotox 5%, hNpr1 antagonist 7%, NIH3T3 tox -20% and FLuc inh inactive.
`COc1cc(NC(=O)c2cc3n(n2)CC(c2ccc(Br)cc2)OC3)cc(OC)c1OC` (centres undefined) gave GPT2 inhibitor -7%, HEK cytotox inconclusive, hNpr1 antagonist inconclusive, NIH3T3 tox inconclusive, FLuc inh inactive, NPR1 antag cnf inconclusive, Npr2 selectivity -25%, FLuc counter -3% and GloSensor cGMP -19%.
For CCc1ccc(C(=O)N2CCC(Cc3nc(-c4cccc(OC)c4)no3)CC2)cc1 the results were GPT2 inhibitor inactive, HEK cytotox 22µM*, hNpr1 antagonist 4µM*, NIH3T3 tox 40µM*, FLuc inh inactive, NPR1 antag cnf 9.7µM*, Npr2 selectivity 14µM*, FLuc counter 2% and GloSensor cGMP 12µM*.
